Screening data from PubChem BioAssay.
TDP1 cell CPT: DT40-hTDP1 cell growth loss with CPT | Potency, µM (top dose mostly 46.2 µM), most hits filed as inhibitors | 420,000 compounds, 12% hits | chicken DT40 Tdp1-/-;hTDP1 cells + 20 nM CPT, ATP luminescence, 48 h; also: nearly all actives have a fitted effect of over 55% in size
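Cell growth measured by CellTiter-Glo luminescence after a minimum 48 h, 37 C compound exposure with 20 nM CPT in Tdp1-knockout DT40 cells stably expressing hTDP1, seeded 400/well; qHTS titration format.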
TDP1 inh: TDP1 (human) enzyme inhibition; 350,000 compounds, 0.28% hits; Q9NUW8; Potency, µM (titrated, usually from 130 µM), hits mostly inhibitors; recombinant TDP1, AlphaScreen DNA substrate cleavage; also: nearly all actives have a fitted effect of over 40% in size
Target sequence (Q9NUW8 whole entry, looked up): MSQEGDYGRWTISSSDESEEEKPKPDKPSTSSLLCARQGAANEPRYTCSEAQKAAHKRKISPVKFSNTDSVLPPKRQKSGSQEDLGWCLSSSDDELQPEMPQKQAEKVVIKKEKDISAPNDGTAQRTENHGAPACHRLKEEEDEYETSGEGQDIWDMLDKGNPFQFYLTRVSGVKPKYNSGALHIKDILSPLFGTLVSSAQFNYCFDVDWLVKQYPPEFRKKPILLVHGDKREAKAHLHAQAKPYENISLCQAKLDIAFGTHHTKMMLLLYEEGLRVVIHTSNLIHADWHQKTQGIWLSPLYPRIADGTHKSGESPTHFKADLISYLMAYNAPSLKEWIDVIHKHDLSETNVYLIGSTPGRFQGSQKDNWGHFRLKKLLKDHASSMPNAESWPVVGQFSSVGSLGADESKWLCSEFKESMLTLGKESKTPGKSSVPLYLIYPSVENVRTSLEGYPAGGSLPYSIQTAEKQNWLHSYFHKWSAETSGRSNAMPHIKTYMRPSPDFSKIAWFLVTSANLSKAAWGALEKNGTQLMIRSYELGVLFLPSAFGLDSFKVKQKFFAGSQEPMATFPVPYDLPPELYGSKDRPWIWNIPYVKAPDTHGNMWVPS
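Recombinant human Tdp1 (E. coli-expressed, 1 nM final) preincubated with compounds 15 min at room temperature, then 5'-biotin/3'-phosphotyrosine-FITC DNA substrate (15 nM final) added for 5 min. AlphaScreen beads (10 ug/ml final) added 10 min; cleavage lowers signal.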
DT40 TDP1 no CPT: qHTS for Inhibitors of human tyrosyl-DNA phosphodiesterase 1 (TDP1): qHTS in cells in absence of CPT; DT40 Tdp1-/- hTDP1 cells, no CPT, ATP luminescence, 48 h; Potency, µM (doses to about 46.2 µM), most hits filed as inhibitors; 420,000 compounds, 15% hits; AID 686978, 2013; also: nearly all actives have a fitted effect of over 55% in size
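Chicken DT40 Tdp1-/- cells stably complemented with human TDP1 were seeded at 400 cells/well with DMSO in place of 20 nM camptothecin. After compound pinning, cells grew at least 48 hr at 37 °C; viability read by CellTiter-Glo luminescence.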
HepG2 tox: HepG2 cytotoxicity, counter-screen for TGF-b inhibitors; AID 588856; HepG2 CAGA-GFP viability, ATP luminescence, 18 h; 410,000 compounds, 0.76% hits; Potency, µM (doses to about 46.1 µM), most hits filed as cytotoxic
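HepG2 CAGA-GFP cells (1000/well, DMEM with 1% FBS) received compound, then TGF-beta at 500 pg/mL final, and were incubated 18 hours at 37 degrees C. Viability was read by CellTiter-Glo luminescence. Media-only wells were set as complete cell-killing and DMSO as no toxicity.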
TGFb SMAD3 inh: blocks TGF-b signaling; 410,000 compounds, 1.2% hits; AID 588855; Potency, µM (top dose mostly 46.1 µM), actives largely listed as inhibitors; HepG2 CAGA-GFP TGF-b/SMAD3 reporter, GFP fluorescence, 18 h; TGF-beta stimulated, 500 pg/mL final; also: nearly all actives have a fitted effect of over 65% in size
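TGF-beta reporter screen: HEPG2 CAGA-GFP, 1% FBS, 500 pg/mL TGF-beta final, 18 h; per-cell GFP summed per well; curves fitted and categorized by class.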
IL1B secr inh: inflammasome signaling inhibition, IL-1 beta readout. activity change, % at 57.5 µM. 360,000 compounds, 4.7% hits. THP-1 LPS/ATP IL-1B secretion, AlphaLISA, 16 h; stronger effect = lower value; in the data active = activity change below about -50%; inconclusive = mostly about -30% to -49%
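Secreted IL-1B measured by AlphaLISA bead assay after 16 h compound exposure of THP-1 cells; compounds (final up to 57.5 uM) added 1 h before LPS (250 ng/mL) and ATP (1.25 mM) stimulation; lower signal means less secretion.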
Numbers stand for hits; – = inactive; ? = inconclusive; · = not tested or not shown. Hits are enriched below; roughly 18% of the tested compounds scored in any of these assays. Unless noted, calls follow the shape of the dose curve; as a rule, active = well fitted curve in the direction sought with a large enough effect; inconclusive = small, poorly fitted or top-dose-only effect, or another doubt; inactive = no such curve, though single readings can be large; an effect the other way counts as inactive or inconclusive.

SMILES | TDP1 cell CPT | TDP1 inh | DT40 TDP1 no CPT | HepG2 tox | TGFb SMAD3 inh | IL1B secr inh
COc1ccc2cc3c(N)nn(C(=O)Cc4ccccc4OC)c3nc2c1 | 9.2µM | – | 9.2µM | – | ? | -60.1
COC(=O)c1ccccc1NC(=S)NC(NC(=O)COc1ccccc1)C(Cl)(Cl)Cl (stereo not given) | – | – | – | – | ? | -77
Nc1ccc2c(c1)C1(CCC2)NC(=O)NC1=O (stereo not given) | – | · | – | – | – | –
CCN(CC)c1ccc(S(=O)(=O)N2CCOCC2)cc1NC(=O)C1CC1 | – | – | – | – | – | –
CCN1CCN(CC(=O)Nc2sc3c(c2C#N)CCC(C)C3)CC1 (stereo not given) | ? | – | 18µM | – | – | –
Cc1oc(-c2ccccc2F)nc1CN1CCC(C(=O)NCc2ccco2)CC1 | – | – | – | – | – | –
CCn1c(=O)c2c(nc(SCC(=O)N3CCC(C)CC3)n2C)n(C)c1=O | – | – | ? | – | – | –
CCN(CCNC(=O)C1CCCN(Cc2nc(-c3ccc(OC)cc3)oc2C)C1)c1ccccc1 (stereo not given) | 16µM | – | 23µM | – | ? | -73
COc1ccc(/C=N/n2c(SC)nnc2-c2ccccc2)c(OC)c1OC | 3.3µM | – | 2.1µM | – | – | –
COc1cccc(-c2n[nH]nc2C2=CC(=O)C[C@H](c3ccc(F)cc3)C2)c1 | ? | · | ? | – | – | ?
CC(C)OCc1cc(CN2CCN(c3ccccc3)CC2)c(O)c2ncccc12 | 4.61µM | – | 3.26µM | – | 2.24µM | ·
Nc1[nH]c(C(=O)c2ccc(Br)cc2)c(-c2ccc(Br)cc2)c1C(=O)NCCc1c[nH]c2ccccc12 | ? | · | 18µM | · | · | –
Cc1ccc(SCCNC(=O)c2ccccc2)cc1 | – | – | – | – | – | –
CCCCOC(=O)C1CN(c2ccccc2)N=C1C(C)=O (stereo not given) | – | – | ? | – | – | –
COc1ccc(CCNC(=O)CCSCc2ccccc2F)cc1OC | – | · | – | – | – | –
Cc1ccc(S(=O)(=O)NN=C(c2ccccc2)c2cccs2)cc1 | – | · | 12µM | – | – | –
COC(=O)C1SCC2C(=O)N(Cc3ccc(Cl)c(Cl)c3)CC(=O)N21 (stereo not given) | 23µM | – | ? | – | – | –
CC(C)C(NS(C)(=O)=O)c1nnc2n1CCN(Cc1ccc3cccnc3c1)CC2 (stereo not given) | – | · | – | · | · | ·
CCNC(=O)C1(C)CCN1CCS(=O)(=O)c1ccc(C)cc1 (stereo not given) | – | · | – | – | – | –
CCOc1cc(C=NN=C2c3ccccc3-c3ccccc32)ccc1O | ? | · | 18.4µM | – | ? | –
O=C(COc1ccc(Br)cc1)NCCCN1CCCC1=O | – | – | – | – | – | –
COc1ccc(Cn2c(=O)n(-c3ccc(F)c(Cl)c3)c(=O)c3c2c2cc(OC)ccc2n3C)cc1 | – | – | ? | – | – | ·
CC1=C(C(=O)O)N2C(=O)[C@@H](NC(=O)[C@H](N)C3=CCC=CC3)[C@H]2SC1 | ? | · | – | · | · | ·
OCc1nc2ccccc2[nH]1 | – | · | – | – | – | ·
CCOc1ccccc1OCC(=O)OC(C)C(=O)Nc1ncc(Cl)cc1Cl (stereo not given) | – | – | – | – | – | –
COCCOC(=O)c1c(C)n(C)c2ccc(OC(=O)c3ccco3)cc12 | – | – | – | – | – | –
Cc1ccc(Cc2c(-c3cccc(Br)c3)nc3c(Cl)cc(C(F)(F)F)cn23)cc1 | – | · | 16.4µM | · | · | –
